Reference: PubChem BioAssay (EPA / NIEHS)
Where “and” joins values, the source holds several entries; their conditions need not be identical. Equal values may be shown once. Some structures have more than one record in an assay (separate samples or runs), and their calls can disagree. Calls of active or inactive are those of the source. How the source made its calls: active means hit-call score of the fitted dose curve at least 0.9, where 1 is the maximum; inactive means score below 0.9.

Assays:
[1] = ATG_RORE_CIS: Attagene CIS-FACTORIAL HepG2 Assay for human RAR-related Orphan Receptor Element (RORE) (AID 2282959); conditions: HepG2 Attagene cis-factorial RORE reporter, mRNA; actives raise or lower the signal
Method in brief: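 Measured here: transcript induction of a cis-regulated reporter in HepG2 cells transiently transfected via FuGene 6. After 24 h, RNA was processed by RT-PCR and fluorescent capillary electrophoresis; DMSO defined baseline activity.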

[2] = ATG_Sox_CIS: Attagene CIS-FACTORIAL HepG2 Assay for human SRY-box transcription factor (SOX) (AID 2282960); conditions: HepG2 Attagene cis-factorial SOX reporter, mRNA; actives raise or lower the signal
Method in brief: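 Using transiently transfected HepG2 cells, reporter transcription driven by cis elements was assessed 24 h after dosing. Signal was fluorescence of capillary-separated RT-PCR products, with DMSO defining baseline activity.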

[3] = target: Transcription factor Sp1 (Homo sapiens) (UniProt P08047); experiment: ATG_Sp1_CIS: Attagene CIS-FACTORIAL HepG2 Assay for human Specificity Protein 1 (Sp1) (AID 2282961); conditions: HepG2 Sp1 cis-reporter transcription, actives raise or lower the signal
Method in brief: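 After transient transfection of HepG2 cells with cis-promoter reporter units and 24 h chemical treatment, reporter transcripts were quantified by RT-PCR and capillary electrophoresis fluorescence. Gain- and loss-of-signal fitted against DMSO.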

[4] = ATG_SREBP_CIS: Attagene CIS-FACTORIAL HepG2 Assay for human Sterol Regulatory Element Binding (SREBP) (AID 2282962); conditions: HepG2 Attagene cis-factorial SREBP reporter, mRNA; actives raise or lower the signal
Method in brief: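 mRNA induction of transfected cis-promoter reporters in HepG2 cells, 24 h post-dose. Detection: RT-PCR with 6-FAM-labelled products, HpaI digest, capillary electrophoresis. DMSO served as negative control and baseline.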

[5] = target: Signal transducer and activator of transcription 3 (Homo sapiens) (UniProt P40763); experiment: ATG_STAT3_CIS: Attagene CIS-FACTORIAL HepG2 Assay for human Signal Transducer and Activator of Transcription 3 (STAT3) (AID 2282963); conditions: HepG2, Attagene cis-factorial STAT3 reporter transcription; actives raise or lower the signal
Method in brief: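 Values derive from bidirectional fits relative to DMSO of reporter mRNA levels, measured by RT-PCR with capillary electrophoresis, in HepG2 cells carrying transiently transfected cis-regulated reporter units and exposed 24 h.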

[6] = ATG_TA_CIS: Attagene CIS-FACTORIAL HepG2 Assay for human TA Basal Promoter (AID 2282964); conditions: HepG2 Attagene CIS-factorial TA basal promoter reporter; actives raise or lower the signal
Method in brief: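 Steps: transfect HepG2 with MRTUs; dose 24 h; isolate RNA, DNase-treat, reverse-transcribe; PCR and FAM-label reporter cDNA; digest with HpaI 2h at 37 C; run capillary electrophoresis. Activity fitted both directions against DMSO.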

[7] = ATG_TCF_b_cat_CIS: Attagene CIS-FACTORIAL HepG2 Assay for human T-Cell-Factor with beta-catenin (TCF/b-cat) (AID 2282965); conditions: HepG2 TCF/beta-catenin cis-reporter transcription, actives raise or lower the signal
Method in brief: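 HepG2 cells transiently transfected with cis-promoter-driven multiplexed reporter units; reporter mRNA measured 24 h after dosing by RT-PCR, FAM labelling, HpaI digestion and capillary electrophoresis. Bidirectional fitting relative to DMSO baseline.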

[8] = ATG_TAL_CIS: Attagene CIS-FACTORIAL HepG2 Assay for human TAL Basal Promoter (AID 2282966); conditions: HepG2 Attagene cis-factorial TAL promoter reporter; actives raise or lower the signal;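 further: background control endpoint measuring basal TAL promoter reporter mRNA not a specific factor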
Method in brief: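 Fluorescence of labelled reporter cDNA fragments, resolved by capillary electrophoresis, gave the readout. Human HepG2 liver cells carried transiently transfected cis-element reporter units and were treated for 24 hours; activity was fitted bidirectionally against DMSO.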

[9] = ATG_PPRE_CIS: Attagene CIS-FACTORIAL HepG2 Assay for human Peroxisome Proliferator-activated Response Element (PPRE) (AID 2282958); conditions: HepG2 PPRE cis-element reporter, Attagene transcription factor profiling; actives raise or lower the signal
Method in brief: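 After human HepG2 hepatoma cells were transiently transfected with cis-promoter reporter constructs, they were exposed to test chemicals for 24 hours. Reporter RNA was then reverse-transcribed, PCR-amplified, FAM-labeled, HpaI-digested and quantified by capillary electrophoresis.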

Chain of Signal transducer and activator of transcription 3 (Homo sapiens) (P40763 whole entry, looked up): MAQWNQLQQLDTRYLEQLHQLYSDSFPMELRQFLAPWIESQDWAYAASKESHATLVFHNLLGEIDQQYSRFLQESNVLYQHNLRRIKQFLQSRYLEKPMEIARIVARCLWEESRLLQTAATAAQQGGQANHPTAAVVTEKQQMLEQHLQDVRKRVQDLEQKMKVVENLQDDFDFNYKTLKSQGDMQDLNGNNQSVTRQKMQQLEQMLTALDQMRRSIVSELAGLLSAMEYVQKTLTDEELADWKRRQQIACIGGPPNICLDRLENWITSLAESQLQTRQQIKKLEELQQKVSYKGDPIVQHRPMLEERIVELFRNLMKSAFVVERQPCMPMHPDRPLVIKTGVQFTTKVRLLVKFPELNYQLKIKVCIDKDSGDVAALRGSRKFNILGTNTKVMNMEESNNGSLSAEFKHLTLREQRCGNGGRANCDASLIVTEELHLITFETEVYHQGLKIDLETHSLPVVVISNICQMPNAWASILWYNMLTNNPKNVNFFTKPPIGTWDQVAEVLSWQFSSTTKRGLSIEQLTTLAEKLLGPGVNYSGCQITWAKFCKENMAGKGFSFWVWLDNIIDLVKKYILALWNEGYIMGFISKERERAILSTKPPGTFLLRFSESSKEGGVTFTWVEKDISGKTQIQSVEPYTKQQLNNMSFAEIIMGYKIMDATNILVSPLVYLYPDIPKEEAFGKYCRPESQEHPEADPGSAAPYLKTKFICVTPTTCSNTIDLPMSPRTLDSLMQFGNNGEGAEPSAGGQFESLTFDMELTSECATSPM
Chain of Transcription factor Sp1 (Homo sapiens) (P08047 whole entry, looked up): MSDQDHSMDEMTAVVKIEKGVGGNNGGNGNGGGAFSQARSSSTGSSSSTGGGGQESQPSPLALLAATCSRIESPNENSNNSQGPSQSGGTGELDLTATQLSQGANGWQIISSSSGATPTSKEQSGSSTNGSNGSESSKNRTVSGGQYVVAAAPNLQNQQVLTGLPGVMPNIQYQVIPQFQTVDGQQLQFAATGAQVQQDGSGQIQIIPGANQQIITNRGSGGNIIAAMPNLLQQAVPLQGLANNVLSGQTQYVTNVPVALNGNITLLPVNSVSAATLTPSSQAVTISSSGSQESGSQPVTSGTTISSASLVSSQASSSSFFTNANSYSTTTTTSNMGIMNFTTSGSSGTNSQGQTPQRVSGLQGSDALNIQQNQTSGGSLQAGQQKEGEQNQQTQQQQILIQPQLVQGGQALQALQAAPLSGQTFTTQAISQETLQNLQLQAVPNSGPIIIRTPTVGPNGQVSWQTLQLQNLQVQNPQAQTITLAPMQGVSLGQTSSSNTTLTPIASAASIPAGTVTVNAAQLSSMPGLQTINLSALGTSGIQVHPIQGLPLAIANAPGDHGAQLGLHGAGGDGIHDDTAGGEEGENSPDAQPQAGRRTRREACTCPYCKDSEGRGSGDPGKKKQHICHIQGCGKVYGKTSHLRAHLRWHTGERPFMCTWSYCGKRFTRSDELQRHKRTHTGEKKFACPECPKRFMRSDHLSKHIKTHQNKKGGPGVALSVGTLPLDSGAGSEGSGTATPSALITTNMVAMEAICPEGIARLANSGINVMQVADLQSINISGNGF

Compound	outcome [1]	outcome [2]	outcome [3]	outcome [4]	outcome [5]	outcome [6]	outcome [7]	outcome [8]	outcome [9]	AC50 [5]	AC50 [7]	AC50 [4]	AC50 [9]	AC50 [3]	AC50 [1]	AC50 [6]	AC50 [2]
Clc1ccc(C(Cl)(Cl)Cl)cc1	inactive	inactive	inactive	inactive	inactive	inactive	inactive	inactive	–	–	–	–	–	–	–	–	–
CCNc1nc(NC(C)C)nc(SC)n1	inactive	inactive	inactive	inactive	inactive	inactive	inactive	inactive	inactive	–	–	–	–	–	–	–	–
CCCCCCCCCc1ccc(O)cc1	–	inactive	inactive	inactive	inactive	inactive	inactive	inactive	inactive	168 µM (active)	100 µM (active)	–	–	–	–	–	–
O=C(NC(=O)c1cc(F)c(F)cc1Cl)Nc1cc(F)ccc1N1CCC(C(=O)O)CC1	inactive	inactive	inactive	–	inactive	inactive	inactive	inactive	inactive	–	–	4.65 µM (active)	–	–	–	–	–
CCCCCCOC(=O)c1ccccc1C(=O)OCCCCCC	inactive	inactive	inactive	inactive	inactive	inactive	inactive	inactive	–	–	–	–	2.84 µM (active)	–	–	–	–
Cc1ccccc1[N+](=O)[O-]	inactive	inactive	inactive	inactive	inactive	inactive	inactive	inactive	inactive	–	–	–	–	–	–	–	–
O=S(=O)(O)C(F)(F)C(F)(F)C(F)(F)C(F)(F)C(F)(F)C(F)(F)F	inactive	inactive	inactive	inactive	inactive	inactive	inactive	inactive	–	–	–	–	97.7 µM (active) [middle of 4 runs]	–	–	–	–
COc1ccc(O)c(C(C)(C)C)c1	–	inactive	–	inactive	inactive	inactive	–	inactive	–	–	162 µM (active)	–	–	184 µM (active)	–	–	–
Cc1cc(-c2ccc(N)c(C)c2)ccc1N	inactive	inactive	inactive	inactive	inactive	inactive	inactive	inactive	–	–	–	–	–	–	–	–	–
ClC1=C(Cl)[C@]2(Cl)[C@@H]3[C@@H](Cl)[C@H]4O[C@H]4[C@@H]3C1(Cl)C2(Cl)Cl	inactive	inactive	–	–	inactive	inactive	inactive	inactive	inactive	–	–	51.4 µM (active)	–	26.7 µM (active)	–	–	–
Cc1ccccc1O	inactive	inactive	inactive	inactive	inactive	inactive	inactive	inactive	inactive	–	–	–	–	–	–	–	–
CCC(C)(c1ccc(O)cc1)c1ccc(O)cc1	inactive	inactive	inactive	–	inactive	inactive	inactive	inactive	–	–	39.7 µM (active) and 49.7 µM (active) and 47.8 µM (active)	33.4 µM (active) and 41.5 µM (active) and 13.9 µM (active)	–	24.4 µM (active)	59.1 µM (active) and 21.5 µM (active)	60.7 µM (active)	–
C[C@]12CCC(=O)C=C1CC[C@@H]1[C@@H]2CC[C@@]2(C)[C@H]1CC[C@]2(C)O	inactive	inactive	inactive	inactive	inactive	inactive	inactive	inactive	inactive	–	55.7 µM (active) and 15.9 µM (active)	57.5 µM (active) and 45.9 µM (active) and 62.4 µM (active)	–	–	–	–	–
CCOP(=S)(OCC)SCSC(C)(C)C	–	inactive	inactive	–	inactive	inactive	inactive	inactive	inactive	–	–	100 µM (active) and 73.9 µM (active)	–	–	–	–	–
O=S(=O)(O)C(F)(F)C(F)(F)C(F)(F)C(F)(F)F	inactive	inactive	inactive	inactive	inactive	inactive	inactive	inactive	inactive	–	–	–	–	–	–	–	–
C=CC(=O)NCNC(=O)C=C	–	inactive	inactive	inactive	inactive	inactive	inactive	inactive	inactive	–	–	–	–	–	–	–	–
CO/C=C(/C(=O)OC)c1ccccc1COc1cccc(C(F)(F)F)n1	–	inactive	inactive	–	inactive	inactive	–	inactive	–	–	26.4 µM (active)	4.44 µM (active)	37.3 µM (active)	–	23 µM (active)	–	–

Compound	outcome [1]	outcome [2]	outcome [3]	outcome [4]	outcome [5]	outcome [6]	outcome [7]	outcome [8]	outcome [9]	AC50 [5]	AC50 [7]	AC50 [4]	AC50 [9]	AC50 [3]	AC50 [1]	AC50 [6]	AC50 [2]
O=C(NC(=O)c1c(F)cccc1F)Nc1cc(Cl)c(OC(F)(F)C(F)F)c(Cl)c1	inactive	inactive	inactive	inactive	inactive	inactive	inactive	inactive	inactive	–	–	–	–	–	–	–	–
ClC1=C(Cl)[C@]2(Cl)[C@@H]3[C@H]4C[C@H]([C@@H]5O[C@H]45)[C@@H]3[C@@]1(Cl)C2(Cl)Cl	inactive	inactive	inactive	inactive	inactive	inactive	–	inactive	inactive	–	4.74 µM (active)	–	–	–	–	–	–
CC(C)C(=O)OCC(C)(C)C(OC(=O)C(C)C)C(C)C (stereo not given)	inactive	inactive	inactive	inactive	inactive	inactive	inactive	inactive	inactive	–	–	–	–	–	–	–	–
CCC(C)c1cc([N+](=O)[O-])cc([N+](=O)[O-])c1O (stereo not given)	–	–	–	–	inactive	inactive	inactive	inactive	–	–	–	27.6 µM (active)	16.5 µM (active)	20.9 µM (active)	26.4 µM (active)	–	10.8 µM (active)
N#Cc1ccc(N(CC(N)=O)CC(F)(F)F)cc1C(F)(F)F	inactive	inactive	inactive	inactive	inactive	inactive	inactive	inactive	inactive	–	–	–	–	–	–	–	–
Oc1ccc(C(c2ccc(O)cc2)(C(F)(F)F)C(F)(F)F)cc1	–	inactive	inactive	inactive	inactive	inactive	inactive	inactive	inactive	–	11.1 µM (active) and 8.78 µM (active)	–	11.1 µM (active) and 5.95 µM (active) and 16.8 µM (active)	18.8 µM (active) and 18.4 µM (active)	–	–	–
c1ccc(-c2ccccc2)cc1	inactive	inactive	inactive	inactive	inactive	inactive	inactive	inactive	inactive	–	–	–	–	–	–	–	–
C[C@]12CCC(=O)C=C1CC[C@@H]1[C@@H]2CC[C@]2(C)C(=O)CC[C@@H]12	inactive	inactive	inactive	inactive	inactive	inactive	inactive	inactive	inactive	–	–	68.4 µM (active)	–	–	–	–	–
COS(=O)(=O)OC	inactive	inactive	inactive	inactive	inactive	inactive	inactive	inactive	inactive	–	–	–	–	–	–	–	–
CC1=C2C[C@H]3[C@@H](CC=C4C[C@@H](O)CC[C@@]43C)[C@@H]2CC[C@]12O[C@@H]1C[C@H](C)CN[C@H]1[C@H]2C	–	inactive	–	inactive	inactive	–	inactive	inactive	inactive	–	–	–	–	12.8 µM (active)	12.9 µM (active)	12.7 µM (active)	–
Nc1ccc(-c2ccc(N)cc2)cc1	inactive	inactive	inactive	inactive	inactive	inactive	inactive	inactive	–	–	–	–	–	–	–	–	–
OCC(O)CO	inactive	inactive	inactive	inactive	inactive	inactive	inactive	inactive	inactive	–	–	–	26.1 µM (active)	–	–	–	–
O=NN(c1ccccc1)c1ccccc1	inactive	inactive	inactive	inactive	inactive	inactive	inactive	inactive	inactive	–	–	–	–	–	–	–	–
CCOC(=O)C(O)(c1ccc(Cl)cc1)c1ccc(Cl)cc1	inactive	inactive	inactive	inactive	inactive	inactive	inactive	inactive	inactive	–	–	–	–	–	–	–	–
CN(C)c1nc(=O)n(C2CCCCC2)c(=O)n1C	inactive	inactive	inactive	inactive	inactive	inactive	inactive	inactive	inactive	–	–	–	–	–	–	–	–
O=C(O)C(F)(F)C(F)(F)C(F)(F)C(F)(F)C(F)(F)F	inactive	inactive	inactive	inactive	inactive	inactive	inactive	inactive	inactive	–	–	–	–	–	–	–	–
